PubChem BioAssay
Calls of active or inactive are those of the source. Unless noted, no rule for the calls is given here.

Columns and labels:
[1] = tested on: Wnt5a (protein binding on small-molecule microarray); experiment: Wnt5a binders on small-molecule microarray, primary screen, biophysical, 635/667 nm fluorescence (AID 1142); details: 635 nm fluorescence, higher = more signal;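 also: fluorescence read at 667 nm with signal to noise per printed feature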
[2] = cell viability in Huh7 cells, primary screen, cytotoxicity control for HCV replication inhibitor project, CellTiter-Glo luminescence, basal, 48 h (AID 1143); details: Huh7 HCV replicon, higher = more signal, called active from +8 up or from −8 down;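 also: Huh7 hepatoma cells carrying a hepatitis C replication reporter with no stimulus; test concentration not given here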
[3] = P. aeruginosa biofilm formation inhibitors, primary screen, PAO1 strain, BacTiter-Glo luminescence, LB-PBS (AID 1144); details: 12 h, higher = more signal
[4] = CREB reporter modulators without forskolin, primary screen, cell-based, PC12, CRE-LacZ reporter, unstimulated (AID 1145); details: no forskolin, luminescence, 4.5 h, higher = more signal, called active from +8 up or from −8 down
[5] = CREB reporter modulators under forskolin, primary screen, cell-based, PC12, CRE-LacZ reporter, forskolin-stimulated (AID 1146); details: luminescence, 4.5 h, higher = more signal, called active from +8 up or from −8 down;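 also: PC12 cells with 6xCRE LacZ reporter stimulated by forskolin 10 µM; beta-galactosidase reporter signal reflecting CREB driven transcription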
[6] = target: Streptavidin (Streptomyces avidinii) (UniProt P22629); experiment: streptavidin binders on small-molecule microarray, primary screen, artefact control for SMM compound annotation, biophysical, 635/667 nm fluorescence (AID 1147); details: streptavidin binding, higher = more signal;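 also: signal reflects streptavidin binding to arrayed compounds as a control protein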
Streptavidin (Streptomyces avidinii), sequence (P22629 whole entry, looked up): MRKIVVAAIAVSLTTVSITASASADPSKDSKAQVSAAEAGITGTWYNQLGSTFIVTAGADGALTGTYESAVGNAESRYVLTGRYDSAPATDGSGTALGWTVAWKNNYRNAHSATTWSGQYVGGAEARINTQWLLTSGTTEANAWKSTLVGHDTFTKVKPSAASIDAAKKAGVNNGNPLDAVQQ

[7] = small-molecule binders of probe aInhba, primary screen, biochemical, small-molecule microarray, 635/667 nm fluorescence (AID 1148); details: higher = more signal;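 also: score merges 667nm spot fluorescence with signal-to-noise for antibody binding to printed compounds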
[8] = target: Torsin-1A (Homo sapiens) (UniProt O14656); experiment: torsin A binders from cell lysate, primary screen, small-molecule microarray, wild-type, 635/667 nm (AID 1149); details: COS7 hTOR1A-WT lysate, 635 nm fluorescence, higher = more signal
Torsin-1A (Homo sapiens), sequence (O14656 whole entry, looked up): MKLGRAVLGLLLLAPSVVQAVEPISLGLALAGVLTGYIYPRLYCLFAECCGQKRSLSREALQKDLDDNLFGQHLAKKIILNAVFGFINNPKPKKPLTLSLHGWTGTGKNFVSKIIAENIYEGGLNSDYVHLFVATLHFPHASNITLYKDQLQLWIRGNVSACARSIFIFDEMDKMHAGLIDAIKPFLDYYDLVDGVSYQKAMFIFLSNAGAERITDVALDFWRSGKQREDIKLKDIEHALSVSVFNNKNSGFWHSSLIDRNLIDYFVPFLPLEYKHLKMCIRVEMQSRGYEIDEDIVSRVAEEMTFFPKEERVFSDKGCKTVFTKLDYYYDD

[9] = target: Torsin-1A (Homo sapiens) (UniProt O14656); experiment: small-molecule binders of mutant TOR1A in lysate, primary screen, cell lysate, small-molecule microarray, COS7 lysate, 635/667 nm fluorescence (AID 1150); details: COS7 hTOR1A mutant lysate, 635 nm fluorescence, higher = more signal;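 also: score pools 667 nm emission and signal to noise measuring lysate protein binding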
[10] = tested on: Sonic hedgehog protein (Shh); experiment: small-molecule binders of Shh protein, primary screen, biochemical, small-molecule microarray, 635/667 nm fluorescence (AID 1151); details: small-molecule microarray binding, 635 nm fluorescence; higher = more signal;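 also: Shh protein binding to compounds spotted on small-molecule microarray slides; score combines spot fluorescence intensity with signal-to-noise across triplicate slides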
[11] = E. coli DRC41 culture turbidity changes, primary screen, E. coli filamentation inducer project, strain DRC41, OD650, 48 h (AID 1152);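 also: E. coli MC1000 strain DRC41 lacking acrAB efflux pump and sulA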; details: E. coli DRC41 (acrAB sulA), higher = more signal, called active from +8 up or from −8 down
[12] = small-molecule binders of probe aLefty1, primary screen, biochemical, small-molecule microarray, 635/667 nm fluorescence (AID 1153); details: higher = more signal;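 also: score merges spot fluorescence with signal-to-noise ratio from the scanned slide images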
[13] = PSAC antagonists in infected red cells, primary screen, cell-based, P. falciparum Indochina, OD700, 1 h (AID 1154); details: P. falciparum Indochina infected RBC osmotic lysis, higher = more signal, called active from +8 up or from −8 down
[14] = PSAC antagonists in infected red cells, primary screen, cell-based, P. falciparum Indochina, OD700, 2 h (AID 1155);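 also: lysis reports solute entry through the parasite surface anion channel PSAC; channel blockers reduce lysis of infected cells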; details: P. falciparum Indochina infected erythrocytes, osmotic lysis OD700; higher = more signal, called active from +8 up or from −8 down
[15] = osmotic lysis modulators in infected erythrocytes, primary screen, PSAC antagonist project, cell-based, P. falciparum Indochina, OD700, 3 h (AID 1156); details: higher = more signal, called active from +8 up or from −8 down
[16] = PSAC antagonists in infected red cells, primary screen, cell-based, P. falciparum Indochina, OD700, 18 h (AID 1157); details: P. falciparum Indochina infected erythrocytes, osmotic lysis OD700, 18 h; higher = more signal, called active from +8 up or from −8 down
[17] = modulators of S6 phosphorylation in cells, primary screen, cell-based, A549, cytoblot, luminescence, serum-stimulated (AID 1158); details: A549 phospho-S6 cytoblot, 5 h, higher = more signal;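 also: serum-stimulated A549 lung adenocarcinoma cells; signal is phosphorylated S6 detected by cytoblot immunostaining with HRP secondary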
[18] = target: NADPH oxidase 2 (Homo sapiens) (UniProt P04839); experiment: NOX2-dependent H2O2 signal modulators, primary screen, NOX inhibitor project, cell-based, HEK293-NOX2, PMA-stimulated, Amplex Red fluorescence (AID 1159); details: 45 min, higher = more signal, called active from +8 up or from −8 down; also: test concentration not given here
NADPH oxidase 2 (Homo sapiens), sequence (P04839 whole entry, looked up): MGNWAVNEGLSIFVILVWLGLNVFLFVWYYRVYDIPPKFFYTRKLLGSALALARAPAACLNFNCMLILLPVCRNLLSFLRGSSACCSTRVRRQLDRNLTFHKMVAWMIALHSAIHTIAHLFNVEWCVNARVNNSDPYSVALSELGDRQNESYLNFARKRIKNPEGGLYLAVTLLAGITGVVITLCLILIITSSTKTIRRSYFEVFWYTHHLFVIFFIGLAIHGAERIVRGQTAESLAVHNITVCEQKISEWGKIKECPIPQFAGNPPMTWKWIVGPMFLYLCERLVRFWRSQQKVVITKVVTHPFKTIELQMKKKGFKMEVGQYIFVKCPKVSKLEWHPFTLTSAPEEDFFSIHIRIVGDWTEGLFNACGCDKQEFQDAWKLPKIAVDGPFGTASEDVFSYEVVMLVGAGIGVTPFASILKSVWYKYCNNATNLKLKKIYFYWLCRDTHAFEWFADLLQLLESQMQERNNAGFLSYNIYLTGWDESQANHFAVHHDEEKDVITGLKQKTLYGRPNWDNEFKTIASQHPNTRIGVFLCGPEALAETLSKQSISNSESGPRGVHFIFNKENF

[19] = target: NADPH oxidase 4 (Homo sapiens) (UniProt Q9NPH5); experiment: NOX4-dependent H2O2 signal modulators, primary screen, NOX inhibitor project, cell-based, HEK293-NOX4, tetracycline-induced, Amplex Red fluorescence (AID 1160); details: 45 min, higher = more signal, called active from +8 up or from −8 down
NADPH oxidase 4 (Homo sapiens), sequence (Q9NPH5 whole entry, looked up): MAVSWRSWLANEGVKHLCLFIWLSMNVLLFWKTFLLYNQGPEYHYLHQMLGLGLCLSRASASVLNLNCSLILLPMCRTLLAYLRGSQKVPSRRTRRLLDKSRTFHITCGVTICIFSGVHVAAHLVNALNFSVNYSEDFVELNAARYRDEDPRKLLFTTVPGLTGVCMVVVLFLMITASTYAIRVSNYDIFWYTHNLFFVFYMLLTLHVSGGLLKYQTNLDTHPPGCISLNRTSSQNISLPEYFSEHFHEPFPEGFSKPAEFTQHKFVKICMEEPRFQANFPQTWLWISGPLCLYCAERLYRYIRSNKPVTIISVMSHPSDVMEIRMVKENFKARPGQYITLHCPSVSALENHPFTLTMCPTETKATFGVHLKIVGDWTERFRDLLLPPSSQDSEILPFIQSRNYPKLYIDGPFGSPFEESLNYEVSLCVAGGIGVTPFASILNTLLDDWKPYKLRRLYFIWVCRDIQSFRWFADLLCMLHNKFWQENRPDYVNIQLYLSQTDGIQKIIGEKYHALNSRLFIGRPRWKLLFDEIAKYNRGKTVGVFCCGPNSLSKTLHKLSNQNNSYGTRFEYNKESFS

[20] = target: NADPH oxidase 5 (Homo sapiens) (UniProt Q96PH1); experiment: NOX5-dependent H2O2 signal modulators, primary screen, NOX inhibitor project, cell-based, HEK293-NOX5, Amplex Red fluorescence (AID 1161); details: HEK293-NOX5, ionomycin, 45 min, higher = more signal
NADPH oxidase 5 (Homo sapiens), sequence (Q96PH1 whole entry, looked up): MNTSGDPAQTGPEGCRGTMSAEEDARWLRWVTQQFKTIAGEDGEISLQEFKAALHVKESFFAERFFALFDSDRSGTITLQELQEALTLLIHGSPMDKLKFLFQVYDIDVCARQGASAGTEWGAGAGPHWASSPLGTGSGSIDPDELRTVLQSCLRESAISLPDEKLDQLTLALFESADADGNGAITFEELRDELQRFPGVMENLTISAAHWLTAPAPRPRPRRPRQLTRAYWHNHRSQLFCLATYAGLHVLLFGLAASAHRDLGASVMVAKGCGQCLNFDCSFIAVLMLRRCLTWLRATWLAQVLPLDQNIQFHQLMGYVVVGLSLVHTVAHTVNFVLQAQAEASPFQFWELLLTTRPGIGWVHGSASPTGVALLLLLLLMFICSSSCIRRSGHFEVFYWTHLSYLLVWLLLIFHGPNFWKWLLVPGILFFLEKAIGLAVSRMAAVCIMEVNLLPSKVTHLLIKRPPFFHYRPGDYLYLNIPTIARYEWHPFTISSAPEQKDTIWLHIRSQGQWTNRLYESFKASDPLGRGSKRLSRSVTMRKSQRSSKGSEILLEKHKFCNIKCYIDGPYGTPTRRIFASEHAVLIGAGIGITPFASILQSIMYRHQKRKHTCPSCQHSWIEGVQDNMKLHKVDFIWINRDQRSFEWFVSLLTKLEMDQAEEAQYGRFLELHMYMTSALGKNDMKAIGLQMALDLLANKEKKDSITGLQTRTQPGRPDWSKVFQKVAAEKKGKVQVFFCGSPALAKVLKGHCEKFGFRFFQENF

SMILES	composite z-score [1]	z-score [2]	z-score [3]	z-score [4]	z-score [5]	composite z-score [6]	composite z-score [7]	composite z-score [8]	composite z-score [9]	composite z-score [10]	z-score [11]	composite z-score [12]	z-score [13]	z-score [14]	z-score [15]	z-score [16]	z-score [17]	z-score [18]	z-score [19]	z-score [20]
O=C1N(CCS(=O)(=O)c2ccccc2)Cc2ccccc2[C@@H]2OC(c3ccc(OCCCO)cc3)=N[C@]12CCS(=O)(=O)c1ccccc1	1.24	-1.5 (inactive)	0.151 (inactive)	3.2 (inactive)	-0.897 (inactive)	0.844	-0.108	0.827	1.51	1.4	-0.769 (inactive)	0.568	26 (active)	18.8 (active)	3.14 (inactive)	2.44 (inactive)	-0.355	1.5 (inactive)	2.01 (inactive)	1.96
O=C1O[C@H](c2ccccc2)[C@H](c2ccccc2)N2[C@H]1[C@@H](C(=O)O)[C@]1(C(=O)Nc3ccc(C#CC4(O)CCCCCC4)cc31)[C@H]2c1ccc(O)cc1	-0.243	-3.06 (inactive)	-2.13 (inactive)	-1.29 (inactive)	-1.14 (inactive)	-0.467	-0.152	-0.449	0.198	-0.335	2.05 (inactive)	0.0355	-0.224 (inactive)	-0.925 (inactive)	-2.31 (inactive)	-1.16 (inactive)	1.65	0.867 (inactive)	-0.353 (inactive)	-1.06
CC1(C)C(=O)C(c2ccccc2)=C2CN3C(=O)N(CCc4ccccc4)C(=O)C3(Cc3ccc(C(F)(F)F)cc3)C=C21 (stereo not given)	0.437	-1.29 (inactive)	0.332 (inactive)	-0.379 (inactive)	0.866 (inactive)	1.19	0.196	-0.102	0.608	-1.01	-2.21 (inactive)	0.349	0.582 (inactive)	0.316 (inactive)	0.482 (inactive)	0.668 (inactive)	0.0875	-0.462 (inactive)	-1.68 (inactive)	-0.494
CCCCNC(=O)c1ccc(C#C[Si](C(C)C)(C(C)C)C(C)C)c(OC(C)=O)c1	0.268	-0.915 (inactive)	-0.084 (inactive)	0.223 (inactive)	0.184 (inactive)	1.04	-0.187	0.598	0.216	1.74	-0.52 (inactive)	-0.0518	0.964 (inactive)	0.272 (inactive)	0.551 (inactive)	0.158 (inactive)	0.152	1.26 (inactive)	0.355 (inactive)	0.458
O=C1OCCC=C[C@H]2OC34C=CCN(c5ccc(Cl)cc5)C(=O)[C@H]3N(CCCCCCO)C(=O)[C@@H]4C12 (stereo not given in full)	-0.365	-0.352 (inactive)	0.358 (inactive)	0.0645 (inactive)	-1.34 (inactive)	-0.985	0.0333	0.132	-0.175	-0.341	1.96 (inactive)	-0.0292	0.769 (inactive)	0.138 (inactive)	1.13 (inactive)	0.255 (inactive)	0.551	1.47 (inactive)	0.036 (inactive)	2.61
C=C(C(=O)CC[C@@H](OC(=O)c1ccccc1-c1ccccc1C(=O)O)c1ccccc1OCCO)C(C)C	0.618	0.182 (inactive)	-0.695 (inactive)	3.64 (inactive)	3.34 (inactive)	-0.344	-0.0529	0.908	0.663	2.3	0.0884 (inactive)	0.15	4.57 (inactive)	0.769 (inactive)	1.56 (inactive)	0.232 (inactive)	0.689	-0.518 (inactive)	-0.798 (inactive)	-1.48
C=CCC(OC(C)=O)[C@@H]1[C@@H](N(Cc2ccc(-c3cccc(C(F)(F)F)c3)o2)C(=O)Cc2ccc(OC)cc2)c2cc(OCCCO)ccc2N1C(=O)Cc1ccc2ccccc2c1 (stereo not given in full)	-0.19	-1.58 (inactive)	-0.787 (inactive)	0.134 (inactive)	0.376 (inactive)	-0.679	-0.238	-1.96	-1.85	0.0678	-0.597 (inactive)	0.0026	0.572 (inactive)	0.214 (inactive)	1.83 (inactive)	0.165 (inactive)	0.258	-1.6 (inactive)	-1.4 (inactive)	-1.11
CC(CO)N1C(=O)[C@@H]2[C@H]3C(=O)OCC=C[C@H]3OC23C=CCN(c2ccc(Cl)cc2)C(=O)[C@@H]13 (stereo not given in full)	-0.691	0.359 (inactive)	2.78 (inactive)	0.866 (inactive)	0.154 (inactive)	-2.13	-0.26	-2.73	-2.95	-0.721	0.458 (inactive)	-0.283	-0.499 (inactive)	-0.219 (inactive)	0.639 (inactive)	0.0119 (inactive)	-0.172	0.8 (inactive)	0.28 (inactive)	1.34
